Values joined by “and” are separate entries in the source; they are usually repeats but may differ in a detail not shown here. Equal values may be shown once. Results filed as inconclusive are left out. Active and inactive are the calls of the source. Unless noted, the call rests on the fitted dose curve; in most records, active means well fitted curve in the direction sought with a large enough effect; inconclusive means small, poorly fitted or top-dose-only effect, or another doubt; inactive means no such curve, though single readings can be large; an effect the other way counts as inactive or inconclusive.
How the values were obtained:
[1] = Cell Viability - Jurkat (AID 426;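 active means dose-dependent loss of cell ATP signal giving a full or clear fitted curve, ranked by lower potency value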; further: potency means the concentration at half of the fitted maximal effect); conditions: qHTS
Method in brief: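 Cytotoxicity was scored as loss of cellular ATP, measured by luciferase-based luminescence, in Jurkat clone E6-1 cells after 40 h compound treatment; tamoxifen and doxorubicin served as positive controls.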

[2] = Cell Viability - Hek293 (AID 427;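 active means compounds whose dose-response curve shows a full or clear partial loss of cell viability, called from curve shape rather than a numeric limit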;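 further: potency means the concentration at half of the fitted maximal effect; cells exposed to compound for 40 hours at 37 °C before reading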); conditions: qHTS
Method in brief: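 HEK293 cells in complete medium were exposed to compound for 40 hr at 37 °C, then cellular ATP was read by CellTiter-Glo luminescence. Data were normalized to DMSO (basal) and 100 uM tamoxifen (100% inhibition), and AC50 came from Hill fits.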

[3] = Cell Viability - HepG2 (AID 433; calls by dose curve;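 further: potency means the concentration at half of the fitted maximal effect; potency for ATP loss meaning cytotoxicity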); conditions: qHTS
Method in brief: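 HepG2 hepatocellular carcinoma cells (1500/well) were treated with compounds for 40 h at 37 °C in complete medium; intracellular ATP was read by CellTiter-Glo luminescence. Data were normalized to DMSO and 100 uM tamoxifen, and AC50 came from Hill fits.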

[4] = Cell Viability - SK-N-SH (AID 435; calls by dose curve;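 further: potency means the concentration at half of the fitted maximal effect; compound exposure lasted 40 h at 37 °C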); conditions: SK-N-SH neuroblastoma cell viability qHTS
Method in brief: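 SK-N-SH human neuroblastoma cells (1500/well) were exposed to compounds in complete medium for 40 h at 37 °C, and intracellular ATP was then measured by CellTiter-Glo luminescence. AC50 was taken from Hill fits, normalized to DMSO and 100 uM tamoxifen.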

[5] = target: Mitogen-activated protein kinase 10 (Mus musculus) (UniProt Q61831); assay: JNK3 AlphaScreen Assay (AID 530; active means well fitted curve in either direction with a large enough effect, not every such curve was filed as active;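 further: kinase came from lysate of stimulated human HepG2 cells; signal reports phosphorylation of biotinylated GST-cJun 1-79 at Ser73 with 10 µM ATP; on the % scale 0 is the no-effect control and ±100 the full control effect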); conditions: JNK3 lysate, c-Jun phosphorylation; series mostly up to 57.1 µM
Method in brief: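 Kinase buffer: 20 mM Tris-HCl pH 7.6, 10 mM MgCl2, 1 mM DTT, 0.1 mM Na3VO4, 0.01% Tween-20; ATP 10 uM. Substrate biotin-GST-cJun(1-79), enzyme from activated HepG2 lysates. Detection by Ser73 phospho-antibody AlphaScreen.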

[6] = Cell Viability - NIH 3T3 (AID 541); conditions: NIH 3T3 cell viability, qHTS; activity change, negative = cytotoxicity: at 92.2 µM (top of the series);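 further: plate controls were DMSO alone for no effect and tamoxifen positive control for full effect; nearly all actives have a fitted effect of over 25% in size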
Method in brief: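 In this cytotoxicity screen, acute toxicity is scored as an ATP drop measured by CellTiter-Glo in NIH 3T3 fibroblasts following a 40 hr, 37 °C incubation with compound.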

[7] = Cell Viability - H-4-II-E (AID 543); conditions: H-4-II-E rat hepatoma viability; series mostly up to 92.2 µM; further: on the % scale 0 is the no-effect control and ±100 the full control effect; nearly all actives have a fitted effect of over 35% in size
Method in brief: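 AC50 from Hill-modelled qHTS concentration-response curves. H-4-II-E rat hepatoma cells in complete medium, 40 hr exposure at 37 °C, viability by CellTiter-Glo ATP luminescence.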

[8] = Cell Viability - Mesenchymal (AID 546); conditions: mesenchymal cells viability, qHTS; activity change, negative = cytotoxicity: at 91.7 µM (top of the series);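 further: cells exposed to compound for 40 hours before reading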
Method in brief: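 CellTiter-Glo luminescence (intracellular ATP, 20 min room temperature) after 40 hr compound exposure at 37 °C of 1000 glomerulus-derived human kidney mesenchymal cells/well; AC50 values obtained by fitting qHTS concentration-response data to the Hill equation.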

[9] = Cellular Toxicity (caspase-3) HepG2 (AID 654); conditions: HepG2 caspase-3 activation, luminescence, 0% = DMSO only, 100% = tamoxifen; series mostly up to 92.2 µM;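 further: cells exposed to compound for 16 hours before reading; 0% = DMSO alone and 100% = caspase signal from 100 µM tamoxifen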
Method in brief: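 Concentration-response AC50 values reflect caspase-3/7 induction in HepG2 cells after 16 hours of compound exposure, quantified by luminescence from liberated aminoluciferin and referenced to 100 uM tamoxifen as full stimulation.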

[10] = Cellular Toxicity (caspase-3) HUV-EC-C (AID 656); conditions: HUV-EC-C cells, caspase-3 activation (apoptosis), vehicle = 0, 100 µM tamoxifen = 100%; series mostly up to 92.2 µM
Method in brief: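 HUV-EC-C endothelial cells, 1000/well, were pre-incubated 5 hr at 37°C, then exposed to compounds for 16 hr at 37°C. Caspase-Glo 3/7 luminescence was read after 20 min at room temperature. AC50 came from Hill fits, normalized to DMSO and 100 uM tamoxifen.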

[11] = Cellular Toxicity (caspase-3) BJ (AID 658); conditions: BJ fibroblasts, luminescence, normalized: DMSO 0%, staurosporine 100%; series mostly up to 91.7 µM
Method in brief: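 Caspase-Glo 3/7 luminescence, read 1 hr after reagent at room temperature, in normal BJ fibroblasts exposed 16 hours at 37 °C. AC50 values from Hill-equation concentration-response, scaled between DMSO basal and 10 uM staurosporine as 100%.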

[12] = Cellular Toxicity (caspase-3) MRC-5 (AID 659); conditions: MRC-5 cells, luminescence, normalized: DMSO 0%, 10 µM staurosporine 100%; series mostly up to 91.7 µM
Method in brief: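 Luminescent Caspase-Glo 3/7 read-out (1 h, room temperature) after a 16 h, 37 °C compound exposure of MRC-5 lung fibroblasts at 1500 cells/well. Concentration-response AC50 from Hill equation; 0% DMSO, 100% 10 uM staurosporine.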

[13] = Cellular Toxicity (caspase-3) Mesangial (AID 660); conditions: mesangial cells, normalized: DMSO 0%, 100 µM tamoxifen 100%; series mostly up to 91.7 µM;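 further: combined caspase 3 and 7 activity read by Caspase-Glo luminescence; cells exposed to compound for 16 h before the caspase read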
Method in brief: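 AC50 values come from Hill-equation fits of caspase 3/7 activation, measured as Caspase-Glo luminescence in human glomerular mesangial cells exposed to compound for 16 h at 37 °C; 100% set by 100 uM tamoxifen.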

[14] = Cellular Toxicity (caspase-3) NIH 3T3 (AID 666); conditions: NIH 3T3 caspase-3 activation, apoptosis/toxicity, 0% DMSO, 100% is 100 µM tamoxifen; series mostly up to 92.2 µM;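 further: 0% = DMSO basal and 100% = 100 µM tamoxifen stimulation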
Method in brief: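 Activity: caspase-3/7 induction, NIH 3T3 cells, 16 hr treatment at 37°C, luminescent Caspase-Glo detection; AC50 via Hill equation.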

[15] = Cellular Toxicity (caspase-3) Renal Proximal Tubule (AID 667); conditions: renal proximal tubule cells, primary cells freshly taken from rat, solvent-only wells 0%, staurosporine 100%; series mostly up to 91.7 µM;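 further: cells exposed to compound for 16 hours at 37 °C before detection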
Method in brief: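 Primary rat proximal tubule cells, 1000/well, 5 h plating at 37 °C, then compound 16 h at 37 °C. Caspase-Glo 3/7 reagent, 1 h RT, luminescence. Normalized to DMSO (basal) and 10 uM staurosporine (100%); Hill-fit AC50.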

[16] = MultiTox-Fluor Cytotoxicity Assay - LYMP1-003 - Live Cells (AID 962); conditions: LYMP1-003 lymphoblastoid cells, MultiTox-Fluor live-cell protease fluorescence; series mostly up to 92.2 µM;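 further: 0% = DMSO only and full loss = 92 µM tetraoctylammonium bromide; cytotoxic hits lower the live-cell protease signal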
Method in brief: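 Human lymphoblastoid line LYMP1-003 in complete culture medium, treated 16 hr with titrated compounds. Viable cells quantified via cell-permeant GF-AFC substrate fluorescence; AC50 derived by Hill fitting.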

[17] = Cell Viability - LYMP1-003 - Assay at 40 hr (AID 964); conditions: LYMP1-003 lymphoblastoid viability; series mostly up to 92.2 µM; further: on the % scale 0 is the no-effect control and ±100 the full control effect; nearly all actives have a fitted effect of over 60% in size
Method in brief: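 Acute toxicity is scored as a concentration-dependent loss of intracellular ATP in LYMP1-003 cells (2500/well, complete medium) after 40 hr at 37 C, measured by CellTiter-Glo luminescence; AC50 values derive from standard Hill modelling.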

[18] = Cell Viability - LYMP2-011 (AID 969); conditions: LYMP2-011 lymphoblastoid cells viability; series mostly up to 92.2 µM;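 further: cells exposed to compound for 24 hours; 0% = DMSO only and full inhibition = 92 µM tetraoctylammonium bromide; nearly all actives have a fitted effect of over 60% in size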
Method in brief: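 Cells seeded at 2500 per well rest 5 hr before compound addition, then incubate 24 hr at 37 C. CellTiter-Glo reagent is added for 30 min at room temperature before luminescence detection.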

[19] = qHTS Assay for Identification of Small Molecule Inducers of Hypoxia Response (AID 2120; active means well fitted curve in the direction sought with a large enough effect in the signal ratio, with a control signal flat, not every such curve was filed as active; the % refers to the signal ratio; further: 0% is about no effect); conditions: hypoxia response reporter cells, beta-lactamase ratio readout; series mostly up to 104 µM
Method in brief: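 HRE-bla ME-180, 2500 cells/well, 0.5% dialyzed FBS medium; cpd titration, 17 h 37 degrees C; CCF4 2.5 h RT; Ex 405, Em 460/530 ratio -> %Activity, AC50.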

[20] = target: Peroxisome proliferator-activated receptor alpha (Homo sapiens) (UniProt Q07869); assay: qHTS assay for small molecule agonists of the peroxisome proliferator-activated receptor alpha (PPARalpha) signaling pathway (AID 651778); conditions: PathHunter PPARalpha complementation, chemiluminescence, 6 h; max response: stronger effect = higher value; further: % of control where 0% means no effect
Method in brief: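 Chemiluminescence from complemented enzyme reported PPARalpha activation in cells after 6 hr of compound treatment at 37 C. The detection reagent was incubated for 60 min at room temperature, and compounds were scored as agonists.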

Sequence of Peroxisome proliferator-activated receptor alpha (Homo sapiens) (Q07869 whole entry, looked up): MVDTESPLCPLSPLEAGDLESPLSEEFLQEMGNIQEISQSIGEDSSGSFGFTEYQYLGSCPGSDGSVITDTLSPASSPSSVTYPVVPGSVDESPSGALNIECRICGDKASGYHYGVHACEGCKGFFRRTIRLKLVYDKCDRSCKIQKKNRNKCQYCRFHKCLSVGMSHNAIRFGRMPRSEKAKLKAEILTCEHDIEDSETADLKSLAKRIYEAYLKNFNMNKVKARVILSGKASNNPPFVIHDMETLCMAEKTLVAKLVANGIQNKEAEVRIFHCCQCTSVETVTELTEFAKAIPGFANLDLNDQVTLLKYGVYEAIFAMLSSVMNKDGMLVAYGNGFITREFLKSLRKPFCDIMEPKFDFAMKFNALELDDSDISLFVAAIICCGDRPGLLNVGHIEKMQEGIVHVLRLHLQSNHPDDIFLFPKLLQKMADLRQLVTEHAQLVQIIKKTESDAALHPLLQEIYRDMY

COC(=O)CCCCC(=O)OC
inactive: Potency [1] > 92 µM | Potency [2] > 92 µM | Potency [3] > 92 µM | Potency [4] > 92 µM | Potency [5] | Potency [6] | Potency [7] | activity change, negative = cytotoxicity [8] 1.32% | outcome [9] | outcome [10] | outcome [11] | outcome [12] | outcome [13] | outcome [14] | outcome [15] | Potency [16] | Potency [17] | Potency [18] | outcome [19] | max response [20] -1.36% and -1.93% and -0.772%

Nc1ccc(S(=O)(=O)O)cc1
inactive: Potency [1] > 92 µM | Potency [2] > 92 µM | Potency [3] > 92 µM | Potency [4] > 92 µM | Potency [5] | Potency [6] | Potency [7] | activity change, negative = cytotoxicity [8] 9.75% | outcome [9] | outcome [10] | outcome [11] | outcome [12] | outcome [13] | outcome [14] | outcome [15] | Potency [16] | Potency [17] | Potency [18] | outcome [19] | max response [20] -1.01% and -2.98%

CN(C)CCCCCCN(C)C
inactive: Potency [1] > 92 µM | Potency [2] > 92 µM | Potency [3] > 92 µM | Potency [4] > 92 µM | Potency [5] | Potency [6] | Potency [7] | activity change, negative = cytotoxicity [8] 10.5% | outcome [9] | outcome [10] | outcome [11] | outcome [12] | outcome [13] | outcome [14] | outcome [15] | Potency [16] | Potency [17] | Potency [18] | outcome [19] | max response [20] -5.54%

Cc1ccc([N+](=O)[O-])cc1N
inactive: Potency [1] > 92 µM | Potency [2] > 92 µM | Potency [3] > 92 µM | Potency [4] > 92 µM | Potency [6] | Potency [7] | activity change, negative = cytotoxicity [8] -1.39% | outcome [9] | outcome [10] | outcome [11] | outcome [12] | outcome [13] | outcome [14] | outcome [15] | Potency [16] | Potency [17] | Potency [18] | outcome [19] | max response [20] -4.31% and -1.18%

CC(C)=CCCC(C)CCO (centres undefined)
inactive: Potency [1] > 92 µM | Potency [2] > 92 µM | Potency [3] > 92 µM | Potency [4] > 92 µM | Potency [5] | Potency [6] | Potency [7] | activity change, negative = cytotoxicity [8] 5.35% | outcome [9] | outcome [10] | outcome [11] | outcome [12] | outcome [13] | outcome [14] | outcome [15] | Potency [16] | Potency [17] | Potency [18] | outcome [19] | max response [20] -8.23% and 0.206%

— PubChem BioAssay (NCATS)
